USP2a block = inhibitors of human ubiquitin-specific protease USP2a | Potency, µM (titrated, usually from 38.3 µM), actives largely listed as inhibitors | O75604 | USP2 core, Ub-CHOP2 coupled fluorogenic reporter, 485/531 | 0.01% of 330,000 active
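Deubiquitinase activity read as fluorescence (485/531 nm) after Ub-CHOP2 cleavage activates the enterokinase reporter on its substrate; USP2 core 10nM, Ub-CHOP2 and substrate 25nM each, 30min compound preincubation then 60min RT; data normalized to NEM, curves fitted.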
MmCpn inh = M. maripaludis TRiC chaperonin inhibition. purified Mm-Cpn ATPase, ADP Transcreener TR-FRET. Potency, µM (top dose mostly 76.9 µM), usual class: inhibitors. 0.031% of 330,000 active; also: nearly all actives have a fitted effect of over 80% in size
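Eu-cryptate anti-ADP/ADP-d2 competition gives a ratio inversely related to ADP. Enzyme at 25 nM was pre-exposed to compound for 10 min, then given 10 uM ATP for 30 min, 37°C throughout.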
ClpP mod = qHTS Assay for Activators of ClpP; ATP-dependent Clp protease proteolytic subunit (Bacillus subtilis (strain 168)), P80244; purified B. subtilis ClpP, FRET peptide cleavage, 20 min; Potency, µM (series often up to 57.5 µM); 1.9% of 340,000 active; active = well fitted falling curve with a large enough effect; inconclusive = small, poorly fitted or top-dose-only effect; inactive = no such curve, though single readings can be large or run the other way; also: the source files actives as falling curves though it sought activators and does not explain the sign; nearly all actives have a fitted effect of over 65% in size
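Purified B. subtilis ClpP, 10 microg/mL final in Tris/HCl pH8 with KCl, BSA, glycerol and Tween-20, cleaved an Abz/nitrotyrosine-quenched decapeptide. Fluorescence (ex 320, em 430) was read at 0 and 20 min at room temperature. Delta was normalized to 5.8 microM ADEP and DMSO/no-enzyme controls.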
p53 reactivation = mutant p53 re-activation in reporter cells; AID 504706; H1299 p53-A138V BP100-luciferase reporter, luminescence, 24 h; Potency, µM (doses to about 92.2 µM), hits mostly activators; 0.063% of 320,000 active; also: nearly all actives have a fitted effect of over 45% in size
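p53-null H1299 cells stably carrying temperature-sensitive p53-A138V and a BP100-luciferase reporter were pinned with compounds (4-point, 1:5 series) and held 24 hrs at 37 deg C. Luminescence was read 10 min after detection reagent.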
a7 integrin act = activates integrin-mediated alleviation for muscular dystrophy; alpha7betagal myoblasts, beta-gal FDG fluorescence, 48 h; Potency, µM (series often up to 38.3 µM), hits mostly activators; 0.064% of 350,000 active; AID 624291; also: nearly all actives have a fitted effect of over 60% in size
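alpha7betagal+/- myoblasts (passage 13, 250/well) treated 48 h at 37C with compounds at 1:260 dilution of DMSO stock. Lysed, then beta-galactosidase activity read as FDG fluorescence (ex 480/em 540) after 30 min, with pre-read for autofluorescence.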
Eya2 inh = blocks the phosphatase activity of human Eya2 | O00167 | recombinant Eya2, OMFP fluorescence dephosphorylation (OMFP is methylfluorescein phosphate) | Potency, µM (highest dose often 76.9 µM), actives largely listed as inhibitors | 0.006% of 330,000 active
Target sequence (O00167 whole entry, looked up): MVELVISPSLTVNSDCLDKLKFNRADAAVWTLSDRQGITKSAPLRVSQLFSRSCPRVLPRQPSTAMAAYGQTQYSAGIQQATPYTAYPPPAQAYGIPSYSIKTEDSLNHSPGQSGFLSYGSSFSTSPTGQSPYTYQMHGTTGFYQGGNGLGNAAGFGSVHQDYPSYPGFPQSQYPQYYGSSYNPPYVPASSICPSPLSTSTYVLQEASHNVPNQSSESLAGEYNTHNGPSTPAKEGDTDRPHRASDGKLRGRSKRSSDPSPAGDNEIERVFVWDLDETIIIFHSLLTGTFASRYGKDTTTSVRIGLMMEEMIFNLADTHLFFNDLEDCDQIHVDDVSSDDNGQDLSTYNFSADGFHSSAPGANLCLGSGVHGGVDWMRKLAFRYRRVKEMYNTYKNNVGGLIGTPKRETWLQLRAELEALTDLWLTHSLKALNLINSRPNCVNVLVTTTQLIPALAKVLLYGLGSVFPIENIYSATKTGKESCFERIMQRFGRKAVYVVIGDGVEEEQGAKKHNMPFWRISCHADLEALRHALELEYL
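Eya2 (0.2 uM) preincubated 10 min at ambient with compound, then OMFP substrate added at 50 uM; 10 min reaction in 50 mM HEPES pH 7.5, 50 mM NaCl, 5 uM MgCl2, 0.05% BSA, 1 mM DTT. Fluorescence read at Ex 485/Em 525 nm.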
Hits are given with their value; i = inactive; ? = inconclusive; nt = not tested or not shown; [ ] = dose if it differs, or a comment. The sample as a whole holds a higher share of hits than the screen did. Unless noted, calls follow the shape of the dose curve; as a rule, active = well fitted curve in the direction sought with a large enough effect; inconclusive = small, poorly fitted or top-dose-only effect, or another doubt; inactive = no such curve, though single readings can be large; an effect the other way counts as inactive or inconclusive.

SMILES	USP2a block	MmCpn inh	ClpP mod	p53 reactivation	a7 integrin act	Eya2 inh
COc1ccc(-c2noc(CN(C(=O)Cc3ccc(C)cc3)C(C)C)n2)cc1	nt	nt	i	nt	nt	nt
CC(=O)N1CCC2(CC1)C/C(=N\NC(=S)Nc1ccccc1C)c1cc(O)ccc1O2	i	i	i	i	i	?
COCCNC(=O)Cc1c(C)c2c(cc(C)c3c(C(C)(C)C)coc32)oc1=O	i	i	14µM	i	i	i
CC12CCC(=O)N1c1c(sc3nc(N4CCOCC4)c4c(c13)CCCC4)C(=O)N2 (centres undefined)	i	i	25µM	i	i	i
Cc1ccc(CSc2ccc(-c3ccc4c(c3)OCO4)nn2)cc1	i	i	28.2µM	i	i	i
CCOC(=O)c1cc(-c2ccc(C#N)cc2)nc2c1c(C)nn2CCC#N	i	i	?	i	i	i
COc1ccc(NC(=O)CN(C)C(=O)CCCc2nc3ccccc3c(=O)[nH]2)cc1	i	i	i	i	i	i
CCOC(=O)c1[nH]c2cc3c(cc2c1NC(=O)CN1CCCC1)OCO3	i	i	i	i	i	i
CC(C)C[C@H](NC(=O)OC(C)(C)C)C(=O)N/N=C/C1=Cc2ccccc2OC1C (some centres undefined)	i	i	28µM	i	i	i
CCCN(CCC)CCNC(=O)CS(=O)Cc1nc(-c2ccc(OC)c(OC)c2)oc1C (centres undefined)	nt	nt	31.6µM	nt	nt	nt
CN1CCN(C(=O)Cn2c(-c3cccs3)cc3cc(Cl)ccc32)CC1	nt	nt	31.6µM	nt	nt	nt
O=C(O)C(=Cc1cccc([N+](=O)[O-])c1)c1ccc(Cl)cc1	nt	nt	25µM	nt	i	nt
COc1cc(S(=O)(=O)O)c(C)cc1N=Nc1c(O)ccc2cc(S(=O)(=O)O)ccc12	nt	nt	i	nt	nt	nt
CCOCCCn1c(=N)c(C(N)=S)cc2c(=O)n3cccc(C)c3nc21	i	i	28.2µM	i	i	i
COc1ccc(/C=C/C(=O)NCc2ccccn2)cc1	i	i	25.1µM	i	i	i
CCc1nnc(NC(=O)C2CCCN(c3nc(C)cc(C)n3)C2)s1 (centres undefined)	i	i	i	i	i[7.66 µM]	i
Cc1c(C)n(CC(O)CN2CCN(C)CC2)c2ccccc12 (centres undefined)	i	i	i	i	i	i
O=C(CNc1cccc(S(=O)(=O)N2CCOCC2)c1)Nc1cccc(Br)c1	i	i	28.2µM	i	i	i
Cc1ccc2nc(SC(Cc3cc(Cl)ccc3Cl)C(=O)O)[nH]c2c1 (centres undefined)	nt	nt	i	nt	nt	nt
COc1ccccc1C(NC(=O)CC(C)C)c1c(O)ccc2ccccc12 (centres undefined)	i	i	35.5µM	?	i	i
Nc1cc(=O)[nH]c2c1CCC2	nt	nt	i	nt	nt	nt
CCCCCCC[C@@H](C/C=C/CCC(=O)N(C)C/C(=C/Cl)C/C(=C\C(=O)N1C[C@H](O)CC1=O)OC)OC	i	i	i	i	i	i
CN(c1ccccc1C(=O)NC1CCCCC1)S(=O)(=O)c1ccccc1	i	i	i	i	i	i
COC(=O)C1=C(C)NC2=C(C(=O)CC(C)(C)C2)C1c1cn(Cc2ccc(Br)cc2)nc1-c1ccccc1 (centres undefined)	i	i	31.6µM	i	i	i
CC(=O)c1cccc(NC(=O)Oc2ccccc2)c1	i	i	i	i	i	i
COCCNc1ncnc2c1cnn2-c1ccc(Cl)cc1	i	i	22µM	nt	i	i
O=c1[nH]c2c(-c3nc(-c4ccc(Cl)cc4)cs3)c(O)cn2c2ccccc12	nt	nt	i	nt	nt	nt
O=C(COc1cccc(Cl)c1)Nc1nc(-c2ccc(S(=O)(=O)N3CCOCC3)cc2)cs1	i	39.8µM	i	i	i	i

Bioassay records from PubChem.
